This is an account of results in PubChem BioAssay AID463173 (ICCB-Longwood Screening Facility, Harvard Medical School, 2010).

Hit rate of the full screen: of about 52,000 compounds, about 4,300 (8.3%) were called active. The list comes from a sample in which actives are over-represented; it also holds similar structures and randomly drawn compounds. Values without a mark were called inactive. Cut-off read from the data, not from the text of the source: active = survival mostly below about 52% (no sharp cut-off); inactive = mostly above about 56%.

The test system of this assay is DeltatarO mutant. The assay is described as follows: S. aureus survival, RN4220 and DeltatarO strains – OD600, teichoic acid synthesis inhibitors, primary screen (AID 463173). The following applies: S. aureus RN4220 wild type/DeltatarO growth, OD600, 18 h, hits give low values, screened at 18.75 µg/mL (by protocol).
As for `Cc1cc(C)n(-c2nc(C)c(C)c(=O)n2CC(=O)Nc2ccc(OC(F)(F)F)cc2)n1`, the survival was 90%.
With `Cc1ccnc(NC(c2cccc(O)c2)c2ccc3ccc(C)nc3c2O)c1` (stereo not given) the figure was 68%; with `O=C1CSC(=O)N1CCOc1ccc(F)cc1`, 80%; with `Cc1cccc(OCc2ccc(-c3nc(C#N)c(NCc4cccnc4)o3)o2)c1`, 79%.
As for `COc1ccccc1C(=O)NC(=O)Nc1ccc(-c2cc(C(F)(F)F)nn2-c2ccccc2)cc1`, the survival is 30% (active).
With `Cc1cccc(N2CCN(Cc3nnc(-c4ccccc4C)o3)CC2C)c1` (stereo not given) the figure was 33% (active); with `CCOc1ccccc1N(C)C(=O)c1cc2c(s1)-c1ccccc1OC2`, -2% (active); with `COc1cc(CNC(=O)c2ccc3nc(CCc4ccccc4)oc3c2)cc(OC)c1OC`, 80%.
In the case of `COc1ccc(CNC(=O)Cn2ncc3c(=O)oc4ccccc4c32)c(OC)c1`, the survival was 89%.
Regarding `O=S(=O)(c1ccc2nc(N3CCN(c4cccc(Cl)c4)CC3)ccc2c1)N1CCCCC1`, the survival was 81%.
In the case of `Cc1cc(C)n(-c2nc3cc(Cl)ccc3nc2N2CCN(c3cccc(C)c3C)CC2)n1`, the survival was -6% (active).
With `CCOC(=O)c1sc2ccccc2c1S(=O)(=O)Nc1ccc(OC)c(Cl)c1` the figure was 89%; with `Cc1ccc(O)c(NC(=O)CCS(=O)(=O)c2nc(-c3cccs3)cc(C(F)(F)F)n2)c1`, 51%; with `O=C(O)C1CSC2c3ccccc3C(=O)N12` (stereo not given), 103%.
For `CC(SC(=S)N1CCCCCC1)C(=O)O` (stereo not given), the survival is 90%.
Turning to `Cc1cccc(CN2C(=O)c3ccccc3S(=O)(=O)c3ccc(C(=O)N4CCN(c5cc(C)ccc5C)CC4)cc32)c1`, the survival is 74%.
For `Nc1c(C(=O)Nc2ccccc2)sc2nc3c(cc12)CN(Cc1ccccc1)CC3`, the survival was 63%.
On to `COc1ccc(C(CC(=O)NCc2ccccc2Cl)N2Cc3ccccc3C2=O)cc1OC` (stereo not given), for which the survival is 80%.
With `Cc1cccc(C)c1Nc1nc2ccccc2nc1NS(=O)(=O)c1ccccc1` the figure was 79%; with `COc1ccc(C(=O)CCC(=O)Nc2ccc(OC)c(Cl)c2)cc1`, 86%.
For `CC(C)(Cc1nc2ccccc2[nH]1)c1nc2ccccc2[nH]1` the value was 97%; for `CCN1C(=O)C2C(c3ccc(F)cc3)NC(CCSC)(C(=O)OC)C2C1=O` (stereo not given), 54%.
In the case of `COc1cc(NC(=O)CC2C(=O)N(c3cccc(C)c3)C(=O)N2Cc2ccc(F)cc2)cc(OC)c1` (stereo not given), the survival was 94%.
With `Cc1ccc2[nH]c(=O)c3cc(C(=O)NCCCN4CCC(C)CC4)sc3c2c1`, the survival was 85%.
For the molecule `CCOC(=O)c1cn(CC(=O)Nc2ccc(OC)cc2OC)nn1`, the survival was 83%.
